For assay [1], the system named is Tyrosine-protein kinase ABL1 (Homo sapiens), P00519 [T315I]. Conditions: at 1 µM.
The subject of assay [2] is Tyrosine-protein kinase ABL1 (Homo sapiens), P00519 [Y253F]. The following applies: at 0.1 µM.
Assay [3] shares this test system. The following applies: at 1 µM.
In assay [4] the target is Tyrosine-protein kinase ABL1 (Homo sapiens) (UniProt P00519). The following applies: at 0.1 µM.
Assay [5] shares this target. The following applies: at 1 µM.
In assay [6] the target is ALK tyrosine kinase receptor (Homo sapiens) (UniProt Q9UM73). Conditions: at 0.1 µM.
Sequence of ALK tyrosine kinase receptor (Homo sapiens) (Q9UM73 19-1620 limits assumed): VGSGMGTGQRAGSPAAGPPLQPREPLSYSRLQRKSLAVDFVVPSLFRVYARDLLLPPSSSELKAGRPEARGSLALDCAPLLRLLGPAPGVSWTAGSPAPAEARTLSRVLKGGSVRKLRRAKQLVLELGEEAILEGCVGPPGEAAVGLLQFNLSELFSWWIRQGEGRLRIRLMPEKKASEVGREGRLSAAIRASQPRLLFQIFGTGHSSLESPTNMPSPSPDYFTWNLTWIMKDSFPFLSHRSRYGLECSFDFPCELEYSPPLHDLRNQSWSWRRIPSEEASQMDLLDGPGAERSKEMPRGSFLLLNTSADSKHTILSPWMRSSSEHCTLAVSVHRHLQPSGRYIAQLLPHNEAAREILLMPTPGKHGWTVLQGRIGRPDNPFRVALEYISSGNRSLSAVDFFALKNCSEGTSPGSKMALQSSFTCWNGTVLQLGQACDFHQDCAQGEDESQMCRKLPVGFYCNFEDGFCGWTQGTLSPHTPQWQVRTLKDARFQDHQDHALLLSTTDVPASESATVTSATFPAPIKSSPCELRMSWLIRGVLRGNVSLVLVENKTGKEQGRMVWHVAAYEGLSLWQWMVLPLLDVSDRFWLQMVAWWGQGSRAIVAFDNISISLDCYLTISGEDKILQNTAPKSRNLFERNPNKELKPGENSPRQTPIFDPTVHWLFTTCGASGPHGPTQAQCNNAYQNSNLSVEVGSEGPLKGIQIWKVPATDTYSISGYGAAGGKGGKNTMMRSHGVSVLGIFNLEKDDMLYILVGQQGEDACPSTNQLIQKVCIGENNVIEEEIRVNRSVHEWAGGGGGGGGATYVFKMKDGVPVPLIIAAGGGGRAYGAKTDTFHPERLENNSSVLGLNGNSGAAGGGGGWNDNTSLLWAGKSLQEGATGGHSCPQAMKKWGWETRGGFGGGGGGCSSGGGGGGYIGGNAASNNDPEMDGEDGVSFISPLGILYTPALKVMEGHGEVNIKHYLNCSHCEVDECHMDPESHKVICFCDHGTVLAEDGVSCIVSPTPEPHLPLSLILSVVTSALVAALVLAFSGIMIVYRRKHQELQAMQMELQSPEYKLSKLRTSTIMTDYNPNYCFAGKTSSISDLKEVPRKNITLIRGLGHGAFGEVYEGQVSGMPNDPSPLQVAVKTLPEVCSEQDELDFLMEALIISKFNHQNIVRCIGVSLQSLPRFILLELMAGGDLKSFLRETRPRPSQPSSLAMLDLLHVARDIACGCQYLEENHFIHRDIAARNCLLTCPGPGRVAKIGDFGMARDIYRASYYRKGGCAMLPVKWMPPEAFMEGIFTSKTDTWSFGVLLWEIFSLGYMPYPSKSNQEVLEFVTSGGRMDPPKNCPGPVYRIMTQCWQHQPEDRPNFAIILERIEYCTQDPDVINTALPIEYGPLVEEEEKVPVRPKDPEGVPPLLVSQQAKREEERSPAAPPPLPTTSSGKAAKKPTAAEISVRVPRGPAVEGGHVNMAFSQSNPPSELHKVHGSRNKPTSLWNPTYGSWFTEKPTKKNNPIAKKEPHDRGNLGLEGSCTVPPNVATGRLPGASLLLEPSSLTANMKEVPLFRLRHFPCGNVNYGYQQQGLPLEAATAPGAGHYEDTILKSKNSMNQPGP
Assay [7] shares this target. The following applies: at 1 µM.
The target of assay [8] is Tyrosine-protein kinase ABL2 (Homo sapiens) (UniProt P42684). Conditions: at 0.1 µM.
The target is the same in assay [9]. The following applies: at 1 µM.
Assay [10] concerns the target Tyrosine-protein kinase receptor UFO (Homo sapiens) (UniProt P30530). The following applies: at 0.1 µM.
For assay [11] the target is unchanged. The following applies: at 1 µM.
Assay [12] deals with Tyrosine-protein kinase Blk (Homo sapiens) (UniProt P51451). The following applies: at 0.1 µM.
Sequence of Tyrosine-protein kinase Blk (Homo sapiens) (P51451 2-505 limits assumed): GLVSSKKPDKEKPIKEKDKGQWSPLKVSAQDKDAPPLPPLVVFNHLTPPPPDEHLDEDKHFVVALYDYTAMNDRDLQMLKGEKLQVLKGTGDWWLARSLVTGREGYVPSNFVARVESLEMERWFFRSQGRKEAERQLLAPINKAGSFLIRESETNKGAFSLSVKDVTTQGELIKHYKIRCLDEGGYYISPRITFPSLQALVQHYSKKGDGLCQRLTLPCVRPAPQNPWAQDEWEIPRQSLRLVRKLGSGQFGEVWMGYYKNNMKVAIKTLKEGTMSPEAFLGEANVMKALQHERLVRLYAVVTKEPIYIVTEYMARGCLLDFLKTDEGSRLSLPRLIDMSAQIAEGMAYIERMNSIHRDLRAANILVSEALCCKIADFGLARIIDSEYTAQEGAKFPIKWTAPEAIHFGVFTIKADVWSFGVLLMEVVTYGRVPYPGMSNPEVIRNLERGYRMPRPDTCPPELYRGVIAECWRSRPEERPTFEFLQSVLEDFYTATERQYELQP
Assay [13] shares this target. Conditions: at 1 µM.
Assay [14] deals with T1, Cytoplasmic tyrosine-protein kinase BMX (Homo sapiens) (UniProt P51813).
T1 sequence (whole entry): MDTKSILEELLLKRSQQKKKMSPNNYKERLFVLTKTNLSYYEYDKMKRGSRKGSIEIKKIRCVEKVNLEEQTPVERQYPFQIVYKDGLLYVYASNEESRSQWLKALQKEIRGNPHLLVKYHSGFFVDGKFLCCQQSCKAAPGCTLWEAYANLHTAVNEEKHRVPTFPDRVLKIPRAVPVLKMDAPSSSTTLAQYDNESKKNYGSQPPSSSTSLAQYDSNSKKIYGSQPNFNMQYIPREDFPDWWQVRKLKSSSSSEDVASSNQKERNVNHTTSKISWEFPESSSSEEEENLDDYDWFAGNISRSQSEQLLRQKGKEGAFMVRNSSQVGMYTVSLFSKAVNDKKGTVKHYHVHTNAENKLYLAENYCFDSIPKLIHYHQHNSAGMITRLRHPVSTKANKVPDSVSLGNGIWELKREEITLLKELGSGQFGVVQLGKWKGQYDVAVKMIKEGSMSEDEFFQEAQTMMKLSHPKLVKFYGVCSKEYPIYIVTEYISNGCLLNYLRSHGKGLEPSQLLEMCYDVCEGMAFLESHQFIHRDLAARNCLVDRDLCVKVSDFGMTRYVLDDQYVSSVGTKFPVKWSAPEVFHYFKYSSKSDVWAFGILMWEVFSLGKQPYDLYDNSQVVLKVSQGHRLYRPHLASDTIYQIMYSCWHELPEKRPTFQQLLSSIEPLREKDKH
The following applies: at 0.1 µM.

In assay [15] the target is T1, Cytoplasmic tyrosine-protein kinase BMX (Homo sapiens). The following applies: at 1 µM.
Assay [16] deals with Protein-tyrosine kinase 6 (Homo sapiens) (UniProt Q13882). The following applies: at 0.1 µM.
Sequence of Protein-tyrosine kinase 6 (Homo sapiens) (Q13882 whole entry, looked up): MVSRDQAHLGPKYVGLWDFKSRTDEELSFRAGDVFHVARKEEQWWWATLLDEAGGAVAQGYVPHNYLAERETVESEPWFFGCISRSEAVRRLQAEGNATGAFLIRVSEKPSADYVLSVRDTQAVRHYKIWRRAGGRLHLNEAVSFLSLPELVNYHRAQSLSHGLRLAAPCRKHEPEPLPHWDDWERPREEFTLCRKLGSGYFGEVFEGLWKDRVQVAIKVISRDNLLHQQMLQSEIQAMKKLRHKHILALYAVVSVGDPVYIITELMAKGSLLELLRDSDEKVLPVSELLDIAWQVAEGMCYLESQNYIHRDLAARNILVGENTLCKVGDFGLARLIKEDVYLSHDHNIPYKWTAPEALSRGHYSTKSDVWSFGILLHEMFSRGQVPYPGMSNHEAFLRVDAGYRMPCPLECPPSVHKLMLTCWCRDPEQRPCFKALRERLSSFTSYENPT
The target is the same in assay [17]. Conditions: at 1 µM.
For assay [18], the target named is Tyrosine-protein kinase BTK (Homo sapiens) (UniProt Q06187). Conditions: at 0.1 µM.
Sequence of Tyrosine-protein kinase BTK (Homo sapiens) (Q06187 whole entry): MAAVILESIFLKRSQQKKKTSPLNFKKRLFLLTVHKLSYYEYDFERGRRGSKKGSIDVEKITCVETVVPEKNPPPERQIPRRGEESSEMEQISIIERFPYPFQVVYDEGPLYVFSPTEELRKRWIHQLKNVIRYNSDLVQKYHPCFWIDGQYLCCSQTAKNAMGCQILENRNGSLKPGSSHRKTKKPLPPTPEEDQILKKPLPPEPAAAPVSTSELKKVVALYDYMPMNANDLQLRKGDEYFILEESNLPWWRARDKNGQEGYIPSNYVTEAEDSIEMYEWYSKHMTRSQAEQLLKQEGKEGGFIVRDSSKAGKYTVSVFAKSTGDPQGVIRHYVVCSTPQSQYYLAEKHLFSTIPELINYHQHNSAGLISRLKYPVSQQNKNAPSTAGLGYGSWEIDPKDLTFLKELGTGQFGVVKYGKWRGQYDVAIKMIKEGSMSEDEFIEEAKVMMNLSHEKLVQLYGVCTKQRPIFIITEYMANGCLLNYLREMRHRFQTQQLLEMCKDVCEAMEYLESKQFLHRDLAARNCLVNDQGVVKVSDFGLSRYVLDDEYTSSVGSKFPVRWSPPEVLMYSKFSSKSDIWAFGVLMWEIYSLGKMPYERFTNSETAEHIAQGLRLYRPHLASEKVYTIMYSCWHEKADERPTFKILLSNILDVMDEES
Assay [19] has the same target. Conditions: at 1 µM.
The target of assay [20] is Tyrosine-protein kinase CSK (Homo sapiens) (UniProt P41240). Conditions: at 0.1 µM.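 Also: value given is the averaged percent inhibition of CSK kinase activity, from the GSK PKIS kinase inhibitor set screening panel.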
Sequence of Tyrosine-protein kinase CSK (Homo sapiens) (P41240 2-450 limits assumed): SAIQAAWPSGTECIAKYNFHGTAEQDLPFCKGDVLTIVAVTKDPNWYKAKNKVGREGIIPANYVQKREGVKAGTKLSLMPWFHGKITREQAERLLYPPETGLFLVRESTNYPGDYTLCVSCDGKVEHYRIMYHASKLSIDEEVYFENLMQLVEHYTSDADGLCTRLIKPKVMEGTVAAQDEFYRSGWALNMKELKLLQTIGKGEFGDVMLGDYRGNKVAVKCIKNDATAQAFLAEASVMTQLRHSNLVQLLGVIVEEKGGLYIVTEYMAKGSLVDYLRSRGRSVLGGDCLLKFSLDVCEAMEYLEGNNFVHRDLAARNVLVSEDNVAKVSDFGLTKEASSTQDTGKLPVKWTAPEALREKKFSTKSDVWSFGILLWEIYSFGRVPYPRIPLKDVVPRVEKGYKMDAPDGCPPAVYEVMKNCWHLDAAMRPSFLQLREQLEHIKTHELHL

Sequence of Tyrosine-protein kinase receptor UFO (Homo sapiens) (P30530 whole entry): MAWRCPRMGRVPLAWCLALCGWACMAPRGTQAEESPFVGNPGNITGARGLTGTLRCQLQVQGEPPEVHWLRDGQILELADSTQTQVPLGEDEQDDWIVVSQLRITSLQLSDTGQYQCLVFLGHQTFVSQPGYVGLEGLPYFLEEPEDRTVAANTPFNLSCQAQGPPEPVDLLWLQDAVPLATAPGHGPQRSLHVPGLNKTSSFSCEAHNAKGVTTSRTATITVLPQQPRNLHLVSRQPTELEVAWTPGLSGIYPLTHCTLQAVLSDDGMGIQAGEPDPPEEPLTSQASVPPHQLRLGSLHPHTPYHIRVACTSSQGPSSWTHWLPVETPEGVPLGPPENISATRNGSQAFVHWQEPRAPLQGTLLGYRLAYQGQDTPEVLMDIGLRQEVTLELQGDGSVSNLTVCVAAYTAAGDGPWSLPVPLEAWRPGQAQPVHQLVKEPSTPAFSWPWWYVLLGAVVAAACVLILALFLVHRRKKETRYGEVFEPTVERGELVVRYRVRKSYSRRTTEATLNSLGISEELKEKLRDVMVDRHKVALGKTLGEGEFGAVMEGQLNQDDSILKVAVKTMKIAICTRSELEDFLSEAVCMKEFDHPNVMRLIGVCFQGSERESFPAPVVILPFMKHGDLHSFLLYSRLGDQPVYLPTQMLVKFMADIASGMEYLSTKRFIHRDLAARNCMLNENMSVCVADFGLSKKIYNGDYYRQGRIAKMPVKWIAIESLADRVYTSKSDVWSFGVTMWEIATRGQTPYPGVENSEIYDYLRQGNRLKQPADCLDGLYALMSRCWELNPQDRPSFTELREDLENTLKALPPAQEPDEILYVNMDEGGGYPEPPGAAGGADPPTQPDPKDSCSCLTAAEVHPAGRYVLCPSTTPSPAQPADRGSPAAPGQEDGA

As to `CS(=O)(=O)CCNCc1ccc(-c2ccc3ncnc(Nc4ccc(OCc5cccc(F)c5)c(C(F)(F)F)c4)c3c2)o1`, the inhibition (as a rule, the change of the read-out against control, counted positive when it falls) in [1] was determined as 4.21%; in [2] it was 4.9%; in assay [3], 2.89%; in assay [4] it was 2.03%; in assay [5], 2.75%; in assay [6], 1.6%. The inhibition in assay [7] was 2.6%; in assay [8] it was 4.19%; in assay [9] it was 4.05%; in assay [10], -5.05%; in [11], -5.02%; in [12], 2.7%. The inhibition was 3.9% in [13]; 3.53% in assay [14]; 3.77% in [15]; 4.08% in assay [16]; 5.42% in assay [17]; 0.73% in assay [18]. In addition, the inhibition is -0.77% in [19] and 2.85% in [20].

Take `Cn1cc(C=C2C(=O)Nc3cccnc32)c2ccccc21`: the inhibition turned out to be 43.9% in [1]; 10.6% in assay [2]; 48.7% in [3]; 7.81% in assay [4]; 44.7% in assay [5]; 5.12% in assay [6]. In addition, the inhibition in assay [7] is 9.81%; in [8] it was 3.71%; in assay [9] it was 20.9%; in [10], -2.84%; in assay [11], 19.1%; in assay [14], 3.27%. In addition, the inhibition in assay [15] was found to be 4.89%; in assay [16], 0.63%; in assay [17], 2.28%; in assay [18], 1.87%; in assay [19] it was 3.46%; in [20] it was 1.5%.

On to `COc1cc(C)c(NC(=O)CN(C)C)cc1Nc1nc(Nc2cccc(F)c2C(N)=O)c2cc[nH]c2n1`, for which the inhibition is 0.49% in [1]; 3.3% in [2]; -0.09% in assay [3]; 1.95% in [4]; 4.55% in assay [5]; 97.8% in [6]. Further, the inhibition was 88.9% in assay [7]; 1.11% in assay [8]; -0.02% in [9]; 17.6% in assay [10]; 63.7% in assay [11]; 0.68% in assay [12]. For the same molecule, the inhibition in assay [13] was determined as 4.45%; in assay [14], 0.07%; in assay [15] it was 2.64%; in [16], 3.06%; in [17] it was 23.8%; in assay [18], 0.31%. For the same molecule, the inhibition amounted to 0.16% in [19] and 1.05% in assay [20].

As for `NS(=O)(=O)c1cccc(-c2ccc3c(NC(=O)C4CC4)n[nH]c3c2)c1`, the inhibition in assay [1] was 25.3%; in [2], 2.68%; in assay [3], 27%; in [4], -0.29%; in [5] it was 20.5%; in assay [6], -1.84%. Besides, the inhibition in assay [7] was -1.06%; in assay [8], -1.16%; in assay [9], 1.08%; in assay [10], 1.32%; in [11] it was 2.37%; in assay [12], -0.75%. For the same molecule, the inhibition in [13] was 0.74%; in assay [14], -2.14%; in [15] it was 0.66%; in assay [16], -2.66%; in assay [17], 0.49%; in [18], -0.13%. Besides, the inhibition was -1.52% in assay [19] and -7.29% in [20].

As for `CN1CCC(C(=O)Nc2n[nH]c3nnc(-c4ccccc4)cc23)CC1`, the inhibition in assay [1] was determined as 5.74%; in assay [2], 1.97%; in [3] it was 5.41%; in assay [4], 2.03%; in assay [5] it was 4.42%; in assay [6], 2.9%. Further, the inhibition in assay [7] was 6.61%; in assay [8], 0.96%; in assay [9] it was 2.58%; in assay [10], -5.95%; in [12], 3.19%; in assay [13], 1.79%. Besides, the inhibition in [14] was 4.52%; in [15], 3.87%; in assay [16], 4.01%; in assay [17], 6.78%; in assay [18] it was -0.63%; in assay [19] it was -0.24%. In addition, the inhibition in [20] stood at 4.02%.

With `COc1cc2ncn(-c3cc(OCc4ccccc4Cl)c(C(N)=O)s3)c2cc1OC`, the inhibition in [1] is 27.1%; in assay [2] it was 4.62%; in assay [3], 32.7%; in assay [4] it was 3.59%; in assay [5] it was 32.2%; in assay [6], 1.53%. Also, the inhibition in assay [7] amounted to 5.8%; in [8], 1.8%; in assay [9] it was 21.1%; in assay [10] it was 0.24%; in [11], 2.44%; in [12] it was 1%. Moreover, the inhibition was 23.1% in assay [13]; 1.94% in assay [14]; 4.4% in assay [15]; 0.65% in assay [16]; 7.77% in [17]; -0.87% in assay [18]. Also, the results for the inhibition in assay [19] and in assay [20] were 1.14% and 0.5%, respectively.

Take `COC(=O)Nc1nc2cc(Oc3cccc(NC(=O)Nc4cc(C(F)(F)F)ccc4F)c3)ccc2[nH]1`: the inhibition in assay [1] was 12.6%; in assay [2], 5.16%; in assay [3], 19.8%; in assay [4], 0.82%; in assay [5], 24.6%; in assay [6], -1%. In addition, the inhibition was 0.13% in [7]; 4.08% in [8]; 41.3% in [9]; -0.41% in assay [10]; 1.25% in [11]; -0.47% in assay [12]. Besides, the inhibition in assay [13] was 1.35%; in [14], 1.84%; in assay [15], -1.52%; in assay [16], -1.63%; in assay [17] it was -2.33%; in [18], -0.22%. Also, the inhibition in assay [19] was -0.18%; in [20] it was -2.03%.

In the case of `NC(=O)c1ccc(-c2nc(-c3ccccn3)c(-c3ccc4c(c3)OCO4)[nH]2)cc1`, the inhibition was found to be 2.56% in [1]; 1.74% in assay [2]; 2.37% in [3]; 1.82% in [4]; 6.95% in assay [5]; 1.12% in assay [6]. Also, the inhibition in [7] is 2.39%; in assay [8], 1.95%; in assay [9], 6.03%; in assay [10] it was -3.37%; in assay [11] it was -1.2%; in [12] it was 1.51%. Moreover, the inhibition in assay [13] is 3.67%; in assay [14], 6%; in assay [15], 2.22%; in assay [16], 1.72%; in assay [17], 1.4%; in assay [18], -0.29%. Also, the results for the inhibition in assay [19] and in [20] were 0.83% and 5.75%, respectively.

`Nc1ncnc2occ(-c3ccc(NC(=O)Nc4cccc(C(F)(F)F)c4)cc3)c12`: the inhibition in assay [1] was determined as 89.2%; in assay [2], 12.3%; in [3] it was 48.2%; in assay [4], 16.1%; in assay [5] it was 55.8%; in assay [6], 6.2%. Also, the inhibition in [7] is 21.8%; in assay [8] it was 33.6%; in assay [9], 64.7%; in assay [11], 45.3%; in assay [12], 7.81%; in assay [13] it was 49.1%. For the same molecule, the inhibition turned out to be 20.4% in assay [14]; 71.3% in assay [15]; 2.23% in assay [16]; 7.46% in assay [17]; 0.15% in assay [18]; 6.68% in [19]. For the same molecule, in assay [20], the inhibition was found to be 7.62%.

Regarding `Cc1cccc(-c2n[nH]cc2-c2ccc3ncccc3n2)n1`, the inhibition in assay [1] is 2.07%; in [2], 3.03%; in assay [3], 25.9%; in assay [4] it was 5.29%; in assay [5], 37.2%; in [6] it was 2.05%. Further, the inhibition in [7] was 0.57%; in [8], 3.75%; in assay [9], 8%; in [10], -0.81%; in [11], 0.83%; in assay [12], 1.31%. In addition, the inhibition in [13] was 3.22%; in assay [14], 3%; in assay [15], 0.92%; in assay [16], 0.3%; in assay [17], 2.48%; in assay [18] it was -0.91%. For the same molecule, the inhibition in assay [19] was -1.51%; in [20] it was -1.25%.

As to `NCc1ccc(-c2nc(-c3ccc(Cl)c(O)c3)c(-c3ccncc3)[nH]2)cc1`, the inhibition in assay [1] was 24.2%; in assay [2], 12.6%; in assay [3] it was 54.6%; in assay [4], 6.87%; in [5] it was 53.1%; in assay [6], -0.45%. The inhibition in assay [7] was 2.22%; in assay [8], 9.17%; in assay [9] it was 55.8%; in [10] it was -4.39%; in assay [11], 3.04%; in [12] it was 0.72%. In addition, the inhibition in assay [13] amounted to 10.4%; in assay [14] it was 12.4%; in assay [15], 28.9%; in assay [16] it was 13.9%; in assay [17], 58.7%; in [18], 1.91%. Further, the inhibition in assay [19] is 6.57%; in assay [20], -0.21%.

(Values after ChEMBL document CHEMBL1961873, “Compounds: GSK PKIS; Assays: Nanosyn kinase panel” (2012).)
